The target in one experiment is FEZ1. As to the kind of experiment: pooled miR-30 sensor sort-seq; sequence = guide strand. Particulars: shRNA.
Take ATTACTAGCACTAGAAGCCAAC: the sensor-assay potency score (higher = more potent) was -1.45.

As for TTCTCGTAAGGAATGACTGTGT, the sensor-assay potency score (higher = more potent) is -0.149.

TTTAAATACATGTCGGAGGTTA had a sensor-assay potency score (higher = more potent) of 0.312.

On to TCAAACTCCAGCTCGTCCCGGC, for which the sensor-assay potency score (higher = more potent) turned out to be 0.386.

On to TTGTCTGTCAGAGCATCCCAAA, for which the sensor-assay potency score (higher = more potent) was -1.44.

Consider TTGAAGCTGATTATTTCGGAAG, for which the sensor-assay potency score (higher = more potent) was -0.859.

Take TTGCTCAGTGACCTCCTGCAGC: the sensor-assay potency score (higher = more potent) is -0.806.

As to TGAACCTCAATAAGCACCGTGA, the sensor-assay potency score (higher = more potent) was -0.29.

Consider TTTATTTCAAAATTAGTCTTAA, for which the sensor-assay potency score (higher = more potent) is -0.684.

Another experiment has as its target FFAR2. The description is as above. Particulars: shRNA.
TTTTTCTCTGGTGATACCCCAC returned a sensor-assay potency score (higher = more potent) of -0.286.

Take TTATCGGTGAAGTTCTCGTAGC: the sensor-assay potency score (higher = more potent) is -0.593.

Regarding TCGTGTTCAAGTATTGAACGAT, the sensor-assay potency score (higher = more potent) is -0.455.

TTCTCCTTGACCCACACCCCTG displayed a sensor-assay potency score (higher = more potent) of -1.59.

Consider TCTCGTAGCAGGTAATTTCATT, for which the sensor-assay potency score (higher = more potent) was -0.802.

Regarding TAGATGCTGCTGTAGAAGCCAA, the sensor-assay potency score (higher = more potent) is -0.865.

Take TAAGCCATGAGGATCAAGGAGC: the sensor-assay potency score (higher = more potent) is -1.02.

As to TAGCAGGTAATTTCATTGCCAC, the sensor-assay potency score (higher = more potent) is -0.783.

With TCGGTGAAGTTCTCGTAGCAGG, the sensor-assay potency score (higher = more potent) is -0.822.

Take TTGAGTGAACTGAACACCACGG: the sensor-assay potency score (higher = more potent) is 0.516.

The sequence TTCATTGCCACTTCTGACCTGC displayed a sensor-assay potency score (higher = more potent) of 0.752.

For TGAGTGAACTGAACACCACGGC, the sensor-assay potency score (higher = more potent) was determined as 0.269.

The target of a further experiment is FGA. Described as above. Particulars: shRNA.
TGTCTTTCCACAACCCTTGGGC showed a sensor-assay potency score (higher = more potent) of 0.289.

As for TTGATTGACTTCATCAATCAAC, the sensor-assay potency score (higher = more potent) is -0.764.

Regarding TTTAGCTACAGTACAAAGGATA, the sensor-assay potency score (higher = more potent) was -0.909.

The sequence TTCAGGACTTCAATTCTGCTTC came in with a sensor-assay potency score (higher = more potent) of -0.0905.

Turning to TTCAGTGATCCATCCATTCTTT, the sensor-assay potency score (higher = more potent) is -0.0325.

Consider TATTGTTCTTCTGATATTCAAA, for which the sensor-assay potency score (higher = more potent) was -1.2.

Consider TAAGTCTTTGGCAATGACCTGT, for which the sensor-assay potency score (higher = more potent) is 0.441.

The sequence TATTCTGTTTGTAAAATCTTGA had a sensor-assay potency score (higher = more potent) of -0.477.

For the sequence TTTCTCTCCACTTCTCTAGCAA, the sensor-assay potency score (higher = more potent) was 0.384.

AACATTTTTCTGCAGAAGCTGG showed a sensor-assay potency score (higher = more potent) of -0.95.

Sequence TCAATCAACCCTTTCATCCTGC had a sensor-assay potency score (higher = more potent) of 0.452.

As to TTTTTCTATGACTTTGCGCTTC, the sensor-assay potency score (higher = more potent) is -0.192.

For TCAAAGACTAATATGTCTCAGG, the sensor-assay potency score (higher = more potent) was -0.257.

In turn, TAGACTTCTGCACAGTTCTCTT registered a sensor-assay potency score (higher = more potent) of -0.561.

Turning to TTGTAGTCTTGCCAGGTCCGGT, the sensor-assay potency score (higher = more potent) is -0.917.

In turn, TTCTGCACAGTTCTCTTCCCAC had a sensor-assay potency score (higher = more potent) of -0.744.

TAACTCCATTCTCATCTGCGGC: the sensor-assay potency score (higher = more potent) is -1.53.

For TTCTATGACTTTGCGCTTCAGG, the sensor-assay potency score (higher = more potent) is -0.597.

As to TAAATTGTTTGCTGTAACTTGA, the sensor-assay potency score (higher = more potent) is -0.0308.

Source of the values: the OligoGym collection.
Further: reference of the scale not given here.
